Experimental data from PubChem BioAssay AID977606 (Broad Institute, 2014).
Among all 1,500 compounds or so, about 430 (29%) were called active. The rule behind the calls is not given here. A selection follows. Measured potencies and affinities stand elsewhere.

assay: insulin secretion activators without glucose, dose response, counter-screen for glucose-dependent insulin secretion activators, cell-based, INS-1E, Gaussia luciferase, luminescence, cherry-pick (AID 977606); details: INS-1E Gaussia luciferase insulin secretion, no glucose, 100% = twice neutral-control luminescence; series mostly up to 35 µM

Q: For `CCc1nc2c(OCc3ccccc3C)cccn2c1N(C)C(=O)c1ccco1`, which outcome is on record?
A: inactive

Q: Which outcome does the source give for `O=S(=O)(Nc1ncnc2sc3c(c12)CCC3)c1cc(F)ccc1F` here?
A: inactive

Q: For `CCN(CC)C(=O)n1c(Cc2ccccc2)nc2ccccc21`, which outcome is on record?
A: inactive

Q: For `Cc1ccc(S(=O)(=O)/N=C(/Nc2cccc(O)c2)c2ccccc2)cc1`, which outcome is on record?
A: inactive

Q: With `CCOc1ncccc1C(=O)NCc1cccc(OC)c1` as the molecule, how does the outcome read?
A: inactive

Q: Which outcome does the source give for `COc1cccc(CNC(=O)c2cccnc2Sc2ccccc2)c1` here?
A: inactive

Q: For `Cc1c(-c2cccc(Cl)c2)nc2ccccc2c1C(=O)NC1CC1`, which outcome is on record?
A: inactive

Q: For `COc1ccc(CN(C)C(=O)Cn2cc(C)c(=O)[nH]c2=O)cc1OC`, which outcome is on record?
A: inactive

Q: For `COc1ccc(-c2cc(NC=O)c3ncc(-c4ccc(OC)c(OC)c4)n3c2)cc1`, which outcome is on record?
A: inactive

Q: With `CC(=O)Nc1cc(-c2ccc(N3CCN(C)CC3)cc2)cn2c(-c3cccc(C(=O)N(C)C)c3)cnc12` as the molecule, how does the outcome read?
A: inactive

Q: With `O=C(Nc1ccc(S(=O)(=O)N2CCOCC2)cc1)c1ccc(=O)[nH]c1` as the molecule, how does the outcome read?
A: inactive

Q: With `O=C(NCc1ccc(Cl)cc1)c1cc(=O)[nH]c2ccc(S(=O)(=O)N3CCOCC3)cc12` as the molecule, how does the outcome read?
A: inactive

Q: Which outcome does the source give for `COc1ccc2[nH]c3c(NCCCN4CCCC4=O)ncnc3c2c1` here?
A: inactive

Q: Which outcome does the source give for `O=c1c(Cc2ccc(Cl)cc2Cl)c(O)ccn1CC(F)(F)F` here?
A: inactive

Q: For `CCNc1nc(NCC)nc(Nn2cnnc2)n1`, which outcome is on record?
A: inactive

Q: With `CS(=O)(=O)N1CCCCC1c1cc(C(=O)Nc2cccc3c2CCCC3)no1` (configuration not stated) as the molecule, how does the outcome read?
A: inactive

Q: For `CCOC(=O)c1nc(SC)n(C)c1C(=O)OCC`, which outcome is on record?
A: inactive

Q: For `COc1ccc2c(c1)C(C)(Cc1ccc(C(=O)c3ccccc3)cc1)C(=O)N2` (configuration not stated), which outcome is on record?
A: inactive

Q: For `O=C(O)c1ccc(/C=N/n2c(C3CCCCC3)n[nH]c2=S)cc1`, which outcome is on record?
A: inactive

Q: With `Cc1ccc(/C=N/n2c(-c3cccnc3)n[nH]c2=S)s1` as the molecule, how does the outcome read?
A: inactive

Q: For `C[C@H]1[C@@H](c2ccccc2)Oc2c(Cl)cccc2S(=O)(=O)N1C`, which outcome is on record?
A: inactive

Q: With `O=C(COc1ccccc1)N(Cc1cccc(F)c1)C1CCS(=O)(=O)C1` (configuration not stated) as the molecule, how does the outcome read?
A: inactive

Q: With `Cc1cccc(NCc2ccccc2)c1` as the molecule, how does the outcome read?
A: inactive

Q: Which outcome does the source give for `Cc1ccc(NCc2cccc(B(O)O)c2)cc1` here?
A: inactive

Q: With `Cc1cc(C)cc(Cn2c3ccc(NC(=S)NCc4ccccc4F)cc3c(=O)n2C)c1` as the molecule, how does the outcome read?
A: inactive

Q: Which outcome does the source give for `CC(C)Oc1ccc(C(=O)CCN2CCOCC2)cc1` here?
A: inactive

Q: Which outcome does the source give for `O=C(CCN1CCOCC1)c1ccc(N2CCCCC2)cc1` here?
A: inactive

Q: Which outcome does the source give for `O=C(c1ccc2c(c1)OCO2)N1CCc2ccccc2C1` here?
A: inactive

Q: Which outcome does the source give for `CC(=O)NC1C(=O)N(CCN2CCOCC2)c2ccc(Br)cc21` (configuration not stated) here?
A: inactive

Q: For `CCCn1c2ccccc2c2cn[nH]c(=O)c21`, which outcome is on record?
A: inactive

Q: Which outcome does the source give for `CC1CCC(NCCNC(=O)c2ccco2)CC1` (configuration not stated) here?
A: inactive

Q: For `Cc1ccc(S(=O)(=O)Nc2nc(C)cc(NN)n2)cc1`, which outcome is on record?
A: inactive
